Data reported in paper PMC7862700, “An all-to-all approach to the identification of sequence-specific readers for epigenetic DNA modifications on cytosine”.

Columns and labels:
Assay in all cases: DAPPL (digital affinity profiling via proximity ligation, sequencing); 10 mM Tris-HCl pH 7.5, 50 mM NaCl, 1 mM DTT, 4% glycerol, room temperature, 30 min; GST-TFs on glutathione beads, 16-mer random dsDNA library, 0.1% formaldehyde crosslink after washing; high values mean tight binding
Conditions in all cases: protein: recombinant; tags: N-terminal GST; dsDNA, one strand shown
FLI1 = target: T1, FLI1 (Homo sapiens, UniProt Q01543 1-452)
T1 sequence: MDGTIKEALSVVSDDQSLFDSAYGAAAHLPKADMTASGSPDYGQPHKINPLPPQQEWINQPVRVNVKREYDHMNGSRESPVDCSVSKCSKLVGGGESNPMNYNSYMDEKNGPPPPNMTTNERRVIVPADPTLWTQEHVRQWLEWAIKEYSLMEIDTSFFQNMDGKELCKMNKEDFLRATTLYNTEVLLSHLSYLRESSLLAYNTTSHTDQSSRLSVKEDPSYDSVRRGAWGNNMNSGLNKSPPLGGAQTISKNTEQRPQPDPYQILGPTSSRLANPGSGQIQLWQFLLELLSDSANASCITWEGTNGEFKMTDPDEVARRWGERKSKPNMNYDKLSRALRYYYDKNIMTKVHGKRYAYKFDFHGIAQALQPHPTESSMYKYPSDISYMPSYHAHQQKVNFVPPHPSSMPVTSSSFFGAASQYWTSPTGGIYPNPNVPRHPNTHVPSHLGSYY
In short: (§1)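 Sequencing on an Illumina NextSeq500 followed washing, crosslinking with 0.1% formaldehyde, proximity ligation (BsaI/T4 ligase, 1 h, 37 °C) and PCR amplification of pools that had been incubated for 30 min at room temperature with 200 nmole of a random double-stranded 16-mer DNA library in Tris/NaCl/DTT/glycerol buffer. Each pool held DNA-barcoded human transcription factors, expressed in yeast as GST fusions and captured on glutathione beads, plus a tag-only sample. Binding signal is a hexamer's read frequency for a factor divided by its frequency in the tag-only sample.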

ELK1 = target: T2, ELK1 (Homo sapiens, UniProt P19419 1-428)
T2 sequence: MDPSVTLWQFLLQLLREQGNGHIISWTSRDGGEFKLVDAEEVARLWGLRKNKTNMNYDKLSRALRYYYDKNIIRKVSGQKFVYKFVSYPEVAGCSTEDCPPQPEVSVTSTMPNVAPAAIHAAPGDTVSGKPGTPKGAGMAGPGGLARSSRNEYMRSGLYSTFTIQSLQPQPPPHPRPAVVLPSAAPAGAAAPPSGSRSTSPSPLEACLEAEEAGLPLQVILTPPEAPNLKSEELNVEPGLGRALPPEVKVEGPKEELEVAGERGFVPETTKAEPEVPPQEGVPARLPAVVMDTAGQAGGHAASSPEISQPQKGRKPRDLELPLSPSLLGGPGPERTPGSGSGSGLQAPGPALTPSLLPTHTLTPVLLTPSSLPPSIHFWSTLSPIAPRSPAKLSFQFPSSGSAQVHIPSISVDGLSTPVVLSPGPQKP
In short: as §1

GABPA = target: T3, GABPA (Homo sapiens, UniProt Q06546 1-454)
T3 sequence: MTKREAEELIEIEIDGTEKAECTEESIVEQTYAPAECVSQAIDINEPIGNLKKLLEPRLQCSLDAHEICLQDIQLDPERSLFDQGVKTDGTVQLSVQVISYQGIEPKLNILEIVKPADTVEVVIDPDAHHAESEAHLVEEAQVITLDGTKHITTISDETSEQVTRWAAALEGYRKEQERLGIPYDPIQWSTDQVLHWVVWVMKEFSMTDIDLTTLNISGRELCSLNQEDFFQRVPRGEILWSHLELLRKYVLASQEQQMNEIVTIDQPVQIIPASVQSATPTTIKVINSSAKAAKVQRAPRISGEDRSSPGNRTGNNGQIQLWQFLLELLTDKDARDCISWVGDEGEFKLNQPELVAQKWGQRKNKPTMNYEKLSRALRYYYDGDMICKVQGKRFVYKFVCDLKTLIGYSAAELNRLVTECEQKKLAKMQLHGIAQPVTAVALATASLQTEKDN
In short: as §1

ERG = target: T4, ERG (Homo sapiens, UniProt P11308 1-479)
T4 sequence: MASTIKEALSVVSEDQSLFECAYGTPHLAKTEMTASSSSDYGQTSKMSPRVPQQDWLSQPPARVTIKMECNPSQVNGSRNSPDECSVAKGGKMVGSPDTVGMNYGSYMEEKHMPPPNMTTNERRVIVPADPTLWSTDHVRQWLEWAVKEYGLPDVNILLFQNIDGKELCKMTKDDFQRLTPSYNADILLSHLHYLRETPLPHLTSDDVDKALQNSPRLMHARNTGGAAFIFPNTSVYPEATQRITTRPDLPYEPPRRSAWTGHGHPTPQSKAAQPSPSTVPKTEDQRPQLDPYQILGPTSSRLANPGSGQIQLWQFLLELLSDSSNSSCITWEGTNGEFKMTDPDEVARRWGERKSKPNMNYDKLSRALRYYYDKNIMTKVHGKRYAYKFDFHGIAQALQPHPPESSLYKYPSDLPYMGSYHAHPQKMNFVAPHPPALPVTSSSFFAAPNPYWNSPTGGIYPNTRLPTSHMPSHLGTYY
In short: as §1

ELF1 = ELF1 (Homo sapiens, UniProt P32519 1-619)
Sequence of ELF1 (P32519 whole entry): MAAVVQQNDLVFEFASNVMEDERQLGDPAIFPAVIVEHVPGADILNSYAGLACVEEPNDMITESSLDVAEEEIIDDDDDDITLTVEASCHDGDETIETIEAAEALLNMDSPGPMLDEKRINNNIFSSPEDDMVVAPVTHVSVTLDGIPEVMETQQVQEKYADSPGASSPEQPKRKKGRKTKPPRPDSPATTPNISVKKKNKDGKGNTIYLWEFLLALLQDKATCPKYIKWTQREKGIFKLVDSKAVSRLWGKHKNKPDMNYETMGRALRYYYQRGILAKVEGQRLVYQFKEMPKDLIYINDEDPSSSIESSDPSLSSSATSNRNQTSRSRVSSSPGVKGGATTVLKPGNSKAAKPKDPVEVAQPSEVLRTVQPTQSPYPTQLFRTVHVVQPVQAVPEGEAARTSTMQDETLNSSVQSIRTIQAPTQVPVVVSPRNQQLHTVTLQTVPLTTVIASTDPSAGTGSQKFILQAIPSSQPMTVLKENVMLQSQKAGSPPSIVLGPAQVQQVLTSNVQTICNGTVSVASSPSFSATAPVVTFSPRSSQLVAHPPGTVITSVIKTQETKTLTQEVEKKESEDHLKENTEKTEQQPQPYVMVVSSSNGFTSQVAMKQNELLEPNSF
In short: as §1

EHF = target: T5, EHF (Homo sapiens, UniProt Q9NZC4 1-300)
T5 sequence: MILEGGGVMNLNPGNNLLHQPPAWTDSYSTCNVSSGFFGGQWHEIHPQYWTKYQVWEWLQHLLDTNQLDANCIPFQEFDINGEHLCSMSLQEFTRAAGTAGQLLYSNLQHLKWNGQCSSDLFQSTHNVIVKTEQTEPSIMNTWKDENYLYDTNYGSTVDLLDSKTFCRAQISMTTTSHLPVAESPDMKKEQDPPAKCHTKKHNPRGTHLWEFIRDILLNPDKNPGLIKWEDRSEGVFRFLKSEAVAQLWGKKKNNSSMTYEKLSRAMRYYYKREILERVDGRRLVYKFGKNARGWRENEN
In short: as §1

SPI1 = SPI1 (Homo sapiens, UniProt P17947 1-270)
In short: as §1

SPIB = SPIB (Homo sapiens, UniProt Q01892 1-262)
Sequence of SPIB (Q01892 whole entry): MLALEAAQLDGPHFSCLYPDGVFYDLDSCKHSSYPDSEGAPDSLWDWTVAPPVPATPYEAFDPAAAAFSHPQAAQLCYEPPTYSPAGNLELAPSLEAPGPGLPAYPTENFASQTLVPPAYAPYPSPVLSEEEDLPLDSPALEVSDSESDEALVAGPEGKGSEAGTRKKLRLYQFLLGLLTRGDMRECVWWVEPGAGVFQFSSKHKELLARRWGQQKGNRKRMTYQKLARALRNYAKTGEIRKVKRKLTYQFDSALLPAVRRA
In short: as §1

ELK3 = target: T6, ELK3 (Homo sapiens, UniProt P41970 1-407)
T6 sequence: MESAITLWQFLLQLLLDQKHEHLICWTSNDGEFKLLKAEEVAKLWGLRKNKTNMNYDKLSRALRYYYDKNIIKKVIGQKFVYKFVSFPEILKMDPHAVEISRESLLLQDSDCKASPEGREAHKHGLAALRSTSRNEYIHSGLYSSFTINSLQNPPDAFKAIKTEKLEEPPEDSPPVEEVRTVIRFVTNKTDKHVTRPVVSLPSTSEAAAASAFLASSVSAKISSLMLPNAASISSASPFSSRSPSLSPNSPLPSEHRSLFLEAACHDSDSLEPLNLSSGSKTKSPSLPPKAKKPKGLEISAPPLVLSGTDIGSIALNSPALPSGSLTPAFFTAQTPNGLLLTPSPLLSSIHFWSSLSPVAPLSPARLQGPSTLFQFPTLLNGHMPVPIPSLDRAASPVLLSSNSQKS
In short: as §1

Sequence: TCCGCA
- binding signal (FLI1): 2.2 fold enrichment (6-mer frequency, TF over GST control)
- binding signal (ELK1): 2.22 fold enrichment (6-mer frequency, TF over GST control)
- binding signal (GABPA): 2.07 fold enrichment (6-mer frequency, TF over GST control)
- binding signal (ERG): 2.03 fold enrichment (6-mer frequency, TF over GST control)
- binding signal (ELF1): 2.01 fold enrichment (6-mer frequency, TF over GST control)
- binding signal (EHF): 2.03 fold enrichment (6-mer frequency, TF over GST control)
- binding signal (SPI1): 2.85 fold enrichment (6-mer frequency, TF over GST control)
- binding signal (SPIB): 2.18 fold enrichment (6-mer frequency, TF over GST control)
- binding signal (ELK3): 2.24 fold enrichment (6-mer frequency, TF over GST control)

Sequence: CTAACC
- binding signal (FLI1): 1.12 fold enrichment (6-mer frequency, TF over GST control)
- binding signal (ELK1): 1.23 fold enrichment (6-mer frequency, TF over GST control)
- binding signal (GABPA): 1.09 fold enrichment (6-mer frequency, TF over GST control)
- binding signal (ERG): 1.16 fold enrichment (6-mer frequency, TF over GST control)
- binding signal (ELF1): 1.12 fold enrichment (6-mer frequency, TF over GST control)
- binding signal (EHF): 1.17 fold enrichment (6-mer frequency, TF over GST control)
- binding signal (SPI1): 1.14 fold enrichment (6-mer frequency, TF over GST control)
- binding signal (SPIB): 1.08 fold enrichment (6-mer frequency, TF over GST control)
- binding signal (ELK3): 1.29 fold enrichment (6-mer frequency, TF over GST control)

Sequence: TAGTAT
- binding signal (FLI1): 1.25 fold enrichment (6-mer frequency, TF over GST control)
- binding signal (ELK1): 1.34 fold enrichment (6-mer frequency, TF over GST control)
- binding signal (GABPA): 1.28 fold enrichment (6-mer frequency, TF over GST control)
- binding signal (ERG): 1.23 fold enrichment (6-mer frequency, TF over GST control)
- binding signal (ELF1): 1.29 fold enrichment (6-mer frequency, TF over GST control)
- binding signal (EHF): 1.38 fold enrichment (6-mer frequency, TF over GST control)
- binding signal (SPI1): 1.23 fold enrichment (6-mer frequency, TF over GST control)
- binding signal (SPIB): 1.33 fold enrichment (6-mer frequency, TF over GST control)
- binding signal (ELK3): 1.15 fold enrichment (6-mer frequency, TF over GST control)

Sequence: CCTAAG
- binding signal (FLI1): 1.09 fold enrichment (6-mer frequency, TF over GST control)
- binding signal (ELK1): 1.14 fold enrichment (6-mer frequency, TF over GST control)
- binding signal (GABPA): 1.12 fold enrichment (6-mer frequency, TF over GST control)
- binding signal (ERG): 1.16 fold enrichment (6-mer frequency, TF over GST control)
- binding signal (ELF1): 1.19 fold enrichment (6-mer frequency, TF over GST control)
- binding signal (EHF): 1.18 fold enrichment (6-mer frequency, TF over GST control)
- binding signal (SPI1): 1.06 fold enrichment (6-mer frequency, TF over GST control)
- binding signal (SPIB): 1.21 fold enrichment (6-mer frequency, TF over GST control)
- binding signal (ELK3): 1.17 fold enrichment (6-mer frequency, TF over GST control)

Sequence: TCACGA
- binding signal (FLI1): 1.09 fold enrichment (6-mer frequency, TF over GST control)
- binding signal (ELK1): 1.19 fold enrichment (6-mer frequency, TF over GST control)
- binding signal (GABPA): 1.09 fold enrichment (6-mer frequency, TF over GST control)
- binding signal (ERG): 1.1 fold enrichment (6-mer frequency, TF over GST control)
- binding signal (ELF1): 1.13 fold enrichment (6-mer frequency, TF over GST control)
- binding signal (EHF): 1.21 fold enrichment (6-mer frequency, TF over GST control)
- binding signal (SPI1): 1.06 fold enrichment (6-mer frequency, TF over GST control)
- binding signal (SPIB): 1.04 fold enrichment (6-mer frequency, TF over GST control)
- binding signal (ELK3): 1.21 fold enrichment (6-mer frequency, TF over GST control)

Sequence: TAATCT
- binding signal (FLI1): 1.39 fold enrichment (6-mer frequency, TF over GST control)
- binding signal (ELK1): 1.34 fold enrichment (6-mer frequency, TF over GST control)
- binding signal (GABPA): 1.33 fold enrichment (6-mer frequency, TF over GST control)
- binding signal (ERG): 1.38 fold enrichment (6-mer frequency, TF over GST control)
- binding signal (ELF1): 1.4 fold enrichment (6-mer frequency, TF over GST control)
- binding signal (EHF): 1.44 fold enrichment (6-mer frequency, TF over GST control)
- binding signal (SPI1): 1.33 fold enrichment (6-mer frequency, TF over GST control)
- binding signal (SPIB): 1.4 fold enrichment (6-mer frequency, TF over GST control)
- binding signal (ELK3): 1.46 fold enrichment (6-mer frequency, TF over GST control)

Sequence: ACCTTT
- binding signal (FLI1): 1.52 fold enrichment (6-mer frequency, TF over GST control)
- binding signal (ELK1): 1.33 fold enrichment (6-mer frequency, TF over GST control)
- binding signal (GABPA): 1.47 fold enrichment (6-mer frequency, TF over GST control)
- binding signal (ERG): 1.38 fold enrichment (6-mer frequency, TF over GST control)
- binding signal (ELF1): 1.47 fold enrichment (6-mer frequency, TF over GST control)
- binding signal (EHF): 1.38 fold enrichment (6-mer frequency, TF over GST control)
- binding signal (SPI1): 1.49 fold enrichment (6-mer frequency, TF over GST control)
- binding signal (SPIB): 1.45 fold enrichment (6-mer frequency, TF over GST control)
- binding signal (ELK3): 1.35 fold enrichment (6-mer frequency, TF over GST control)
